Data published in PubChem BioAssay (EPA / NIEHS).
Records with an inconclusive call do not appear. Active and inactive are the calls of the source. How the source made its calls, unless noted: active means hit-call score of the fitted dose curve at least 0.9, where 1 is the maximum; inconclusive means response in the unintended direction; inactive means score below 0.9.

Experiments:
[1] = biological target: Estrogen receptor beta (Homo sapiens) (UniProt Q92731); assay: OT_ER_ERbERb_1440: Odyssey Thera (OT) 24-hour HEK293T Protein-Complementation Assay for Estrogen Receptor-beta/-beta Homodimer (AID 2283380);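 further: fluorescence gain from ER beta LBD homodimer complementation read by laser scanning cytometry; scored as signal increase over DMSO baseline for both agonists and antagonists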
Procedure, shortened: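 Fluorescence increase, nuclear for agonists or whole-cell for antagonists, relative to DMSO vehicle, quantified by laser scanning cytometer after fixation and Draq5 staining. Readout from 24 h treatment of HEK293T cells carrying complementation-paired ER beta LBD (aa 310-547).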

[2] = biological target: Estrogen receptor (Homo sapiens) (UniProt P03372); assay: OT_ERa_GFPERaERE_0480: Odyssey Thera (OT) 8-hour HeLa Transcription Induction Assay for Estrogen Receptor (AID 2283381; active means hit-call score of the fitted dose curve at least 0.9, where 1 is the maximum; inactive means score below 0.9)
Procedure, shortened: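 Fluorescence microscopy with high-content image analysis measures ERE-driven GFP induction in HeLa cells at 8 h post-dose. Increases fitted against DMSO baseline.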

[3] = biological target: Estrogen receptor (Homo sapiens) (UniProt P03372); assay: OT_ERa_GFPERaERE_0120: Odyssey Thera (OT) 2-hour HeLa Transcription Induction Assay for Estrogen Receptor (AID 2283382)
Procedure, shortened: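 Fluorescence-microscopy images of the GFP-ERα/ERE reporter, scored by high-content image algorithms, give the readout. HeLa exposure lasted 2 h, and only signal increase over DMSO was fitted.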

[4] = biological target: Retinoic acid receptor RXR-alpha (Homo sapiens) (UniProt P19793); assay: OT_NURR1_NURR1RXRa_0480: Odyssey Thera (OT) 8-hour HEK293T Protein Complementation Assay for Nurr1/retinoid X receptor (RXR) (AID 2283385)
Procedure, shortened: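 Interaction of Nurr1 with RXRα read as reconstituted reporter fluorescence in a HEK293T fragment-complementation system, 8 h post-treatment; increase over DMSO baseline analysed.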

[5] = biological target: Retinoic acid receptor RXR-alpha (Homo sapiens) (UniProt P19793); assay: OT_NURR1_NURR1RXRa_1440: Odyssey Thera (OT) 24-hour HEK293T Protein Complementation Assay for Nurr1/retinoid X receptor (RXR) (AID 2283386)
Procedure, shortened: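 Gain in fluorescence, fitted relative to DMSO, reflects Nurr1–RXRα association in HEK293T cells after 24 h dosing. Bait and prey are each linked to a reporter-protein fragment that reassembles on interaction.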

[6] = biological target: Peroxisome proliferator-activated receptor gamma (Homo sapiens) (UniProt P37231); assay: OT_PPARg_PPARgSRC1_0480: Odyssey Thera (OT) 8-hour Protein-Complementation Assay for Peroxisome Proliferator-activated Receptor Gamma / SRC-1 Co-activator (AID 2283387);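 further: nuclear to cytoplasmic split Venus YFP fluorescence ratio reporting PPARg SRC-1 interaction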
Procedure, shortened: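 Read-out: 488 nm N/C fluorescence ratio from complemented Venus YFP fragments, ≥350 cells per image, gain-of-signal fitted against DMSO baseline. Fusions of PPARg/SRC-1 with IFP1/IFP2 expressed transiently in HEK293T; compounds applied 8 h.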

[7] = biological target: Peroxisome proliferator-activated receptor gamma (Homo sapiens) (UniProt P37231); assay: OT_PPARg_PPARgSRC1_1440: Odyssey Thera (OT) 24-hour Protein-Complementation Assay for Peroxisome Proliferator-activated Receptor Gamma/ SRC-1 Co-activator (AID 2283388);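 further: nuclear to cytoplasmic ratio of reconstituted Venus YFP fluorescence in fixed imaged cells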
Procedure, shortened: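 Cells carrying the PPARg/SRC-1 fragment-complementation reporter receive compound for 24 hours, are fixed and counterstained with Draq5, then imaged. Increased nuclear relative to cytoplasmic YFP fluorescence above DMSO baseline indicates binding activity.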

[8] = biological target: Agonist Androgen Response Element (ARE), AR (gene 367) (UniProt P10275); assay: OT_AR_ARELUC_AG_1440: Odyssey Thera (OT) 24-hour CHO-K1 Luciferase Assay for Agonist Androgen Response Element (ARE) (AID 2283379)
Description: OT_AR_ARELUC_AG_1440 is a cell-based, single-readout assay that uses CHO-K1, a chinese hamster ovary cell line, with measurements taken at 24 hours after chemical dosing in a 384-well plate.OT_AR_ARELUC_AG_1440 is one of one assay component(s) measured or calculated from the OT_AR_ARELUC_AG_1440 assay. It is designed to make measurements of luciferase induction, a form of inducible reporter, as detected with bioluminescence signals by Luciferase technology.Data from the assay component OT_AR_ARELUC_AG_1440 was analyzed into 1 assay endpoint. This assay endpoint, OT_AR_ARELUC_AG_1440, was analyzed in the positive analysis fitting direction relative to DMSO as the negative control and baseline of activity. Using a type of inducible reporter, measures of receptor for gain-of-signal activity can be used to understand the reporter gene at the pathway-level as they relate to the gene AR. Furthermore, this assay endpoint can be referred to as a primary readout, because the performed assay has only produced 1 assay endpoint. To generalize the intended target to other relatable targets, this assay endpoint is annotated to the nuclear receptor intended target family, where the subfamily is steroidal.
To identify AR agonists, CHO-K1 cells are seeded into a white-walled/white-bottom 384-well plate, followed by treatment with compounds of interest or controls for 24 hours. A luciferase assay mix containing D-luciferin and ATP in PBS is then added to the cells and luminescence quantified on a Luminoskan (Thermo Scientific) luminometer. Modulation of this assay is quantified as an increase in mean luminescence intensity relative to vehicle controls. To evaluate specificity of the AR / ARE-luc assay, several known AR agonists, AR antagonists, and ER-selective compounds were also tested in 5-pt concentration-response format in a minimum of 7 assay plates. OT determined the reproducibility of DHT-induced AR/ARE-luc transcriptional activation with a total of seven 384-well plates run on 2 different days, for 24-h time frames. A minimum of 3 replicate wells were analyzed for each sample with 14 replicate wells for vehicle controls. Luminescence data were captured on the Luminoskan luminometer.

[9] = biological target: Bile acid receptor (Homo sapiens) (UniProt Q96RI1); assay: OT_FXR_FXRSRC1_0480: Odyssey Thera (OT) 8-hour HEK293T Protein-Complementation Assay for Farnesoid X receptor/SRC-1 Co-activator (AID 2283383)
Procedure, shortened: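 Binding of FXR to coactivator SRC-1 was read as fluorescence from a reconstituted split reporter in HEK293T cells, 8 h after chemical addition. Only increases in signal versus DMSO were fit.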

[10] = biological target: Bile acid receptor (Homo sapiens) (UniProt Q96RI1); assay: OT_FXR_FXRSRC1_1440: Odyssey Thera (OT) 24-hour HEK293T Protein-Complementation Assay for Farnesoid X receptor/SRC-1 Co-activator (AID 2283384)
Procedure, shortened: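 Protein-fragment complementation: FXR and SRC-1 fused to reporter fragments that reassemble on interaction, read by fluorescence intensity. Human HEK293T cells measured 24 h post-dose; positive-direction fit versus DMSO.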

Estrogen receptor (Homo sapiens), sequence (P03372 whole entry, looked up): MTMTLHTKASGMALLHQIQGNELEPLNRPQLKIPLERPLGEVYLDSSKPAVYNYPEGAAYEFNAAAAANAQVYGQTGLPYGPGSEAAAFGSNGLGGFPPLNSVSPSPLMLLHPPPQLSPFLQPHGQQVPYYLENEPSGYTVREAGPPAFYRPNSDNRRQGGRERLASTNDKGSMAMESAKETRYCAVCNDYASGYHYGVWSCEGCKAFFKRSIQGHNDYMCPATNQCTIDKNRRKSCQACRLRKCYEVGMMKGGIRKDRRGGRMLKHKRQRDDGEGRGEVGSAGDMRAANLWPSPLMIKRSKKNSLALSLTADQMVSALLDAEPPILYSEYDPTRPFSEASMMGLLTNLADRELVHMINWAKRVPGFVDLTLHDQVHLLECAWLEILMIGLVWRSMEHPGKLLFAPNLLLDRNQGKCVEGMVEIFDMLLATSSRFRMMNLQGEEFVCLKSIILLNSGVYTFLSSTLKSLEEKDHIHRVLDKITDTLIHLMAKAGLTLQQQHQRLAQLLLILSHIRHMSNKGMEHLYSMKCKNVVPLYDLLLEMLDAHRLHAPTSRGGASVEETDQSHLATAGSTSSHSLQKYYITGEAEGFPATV
Retinoic acid receptor RXR-alpha (Homo sapiens), sequence (P19793 whole entry, looked up, the tested form may be a part): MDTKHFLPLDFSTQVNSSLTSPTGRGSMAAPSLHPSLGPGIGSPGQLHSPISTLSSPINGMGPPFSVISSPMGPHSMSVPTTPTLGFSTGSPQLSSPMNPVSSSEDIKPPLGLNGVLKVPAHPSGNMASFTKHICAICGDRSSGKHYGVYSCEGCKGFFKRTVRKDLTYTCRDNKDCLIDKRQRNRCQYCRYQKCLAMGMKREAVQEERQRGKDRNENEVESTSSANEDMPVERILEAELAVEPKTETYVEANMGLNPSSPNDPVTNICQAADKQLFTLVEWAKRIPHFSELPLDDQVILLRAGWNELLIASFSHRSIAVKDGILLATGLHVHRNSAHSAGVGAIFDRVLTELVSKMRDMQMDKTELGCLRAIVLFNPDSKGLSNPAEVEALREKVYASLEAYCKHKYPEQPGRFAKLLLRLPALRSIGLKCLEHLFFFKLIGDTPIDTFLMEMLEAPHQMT
Peroxisome proliferator-activated receptor gamma (Homo sapiens), sequence (P37231 whole entry, looked up, the tested form may be a part): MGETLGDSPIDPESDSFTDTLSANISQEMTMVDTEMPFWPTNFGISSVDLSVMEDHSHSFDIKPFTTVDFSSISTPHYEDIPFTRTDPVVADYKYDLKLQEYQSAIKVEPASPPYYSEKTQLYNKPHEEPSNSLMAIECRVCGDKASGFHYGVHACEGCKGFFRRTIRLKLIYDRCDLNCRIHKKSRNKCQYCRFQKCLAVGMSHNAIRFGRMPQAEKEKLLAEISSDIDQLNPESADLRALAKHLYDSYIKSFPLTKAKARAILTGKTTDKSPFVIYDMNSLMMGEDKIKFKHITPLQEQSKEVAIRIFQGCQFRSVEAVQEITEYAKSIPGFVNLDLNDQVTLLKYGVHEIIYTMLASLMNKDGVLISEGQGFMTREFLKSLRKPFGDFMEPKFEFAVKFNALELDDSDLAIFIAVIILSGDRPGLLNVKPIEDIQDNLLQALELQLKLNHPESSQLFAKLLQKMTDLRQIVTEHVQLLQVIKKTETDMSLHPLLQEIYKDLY
Bile acid receptor (Homo sapiens), sequence (Q96RI1 whole entry, looked up, the tested form may be a part): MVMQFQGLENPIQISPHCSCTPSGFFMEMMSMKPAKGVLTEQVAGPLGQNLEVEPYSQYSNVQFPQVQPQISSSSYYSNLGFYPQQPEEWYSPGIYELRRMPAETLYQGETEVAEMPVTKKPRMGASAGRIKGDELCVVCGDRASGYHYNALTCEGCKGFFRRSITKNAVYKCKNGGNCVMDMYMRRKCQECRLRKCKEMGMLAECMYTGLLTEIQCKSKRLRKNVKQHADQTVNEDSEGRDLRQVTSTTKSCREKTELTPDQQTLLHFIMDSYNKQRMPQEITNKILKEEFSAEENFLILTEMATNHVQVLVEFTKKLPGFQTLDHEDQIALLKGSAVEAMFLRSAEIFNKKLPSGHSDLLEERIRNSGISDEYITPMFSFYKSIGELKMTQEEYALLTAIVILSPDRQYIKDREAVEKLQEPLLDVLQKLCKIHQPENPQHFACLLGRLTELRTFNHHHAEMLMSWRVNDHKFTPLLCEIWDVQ
Estrogen receptor beta (Homo sapiens), sequence (Q92731 whole entry, looked up, the tested form may be a part): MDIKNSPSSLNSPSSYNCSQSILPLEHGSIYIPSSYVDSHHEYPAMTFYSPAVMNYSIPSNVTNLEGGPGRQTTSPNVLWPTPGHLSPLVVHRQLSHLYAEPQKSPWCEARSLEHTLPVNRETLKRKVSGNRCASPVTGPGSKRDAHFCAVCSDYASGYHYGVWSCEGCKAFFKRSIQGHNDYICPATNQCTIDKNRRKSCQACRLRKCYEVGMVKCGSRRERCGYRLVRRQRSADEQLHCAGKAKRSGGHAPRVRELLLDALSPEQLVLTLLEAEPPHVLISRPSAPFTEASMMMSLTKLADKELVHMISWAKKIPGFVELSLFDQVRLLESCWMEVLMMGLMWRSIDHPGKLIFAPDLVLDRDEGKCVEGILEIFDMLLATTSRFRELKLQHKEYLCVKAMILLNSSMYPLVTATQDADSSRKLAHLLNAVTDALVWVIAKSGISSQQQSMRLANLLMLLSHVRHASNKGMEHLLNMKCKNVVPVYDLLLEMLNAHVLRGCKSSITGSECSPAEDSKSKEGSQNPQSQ
Agonist Androgen Response Element (ARE), AR (gene 367), sequence (P10275 whole entry, looked up): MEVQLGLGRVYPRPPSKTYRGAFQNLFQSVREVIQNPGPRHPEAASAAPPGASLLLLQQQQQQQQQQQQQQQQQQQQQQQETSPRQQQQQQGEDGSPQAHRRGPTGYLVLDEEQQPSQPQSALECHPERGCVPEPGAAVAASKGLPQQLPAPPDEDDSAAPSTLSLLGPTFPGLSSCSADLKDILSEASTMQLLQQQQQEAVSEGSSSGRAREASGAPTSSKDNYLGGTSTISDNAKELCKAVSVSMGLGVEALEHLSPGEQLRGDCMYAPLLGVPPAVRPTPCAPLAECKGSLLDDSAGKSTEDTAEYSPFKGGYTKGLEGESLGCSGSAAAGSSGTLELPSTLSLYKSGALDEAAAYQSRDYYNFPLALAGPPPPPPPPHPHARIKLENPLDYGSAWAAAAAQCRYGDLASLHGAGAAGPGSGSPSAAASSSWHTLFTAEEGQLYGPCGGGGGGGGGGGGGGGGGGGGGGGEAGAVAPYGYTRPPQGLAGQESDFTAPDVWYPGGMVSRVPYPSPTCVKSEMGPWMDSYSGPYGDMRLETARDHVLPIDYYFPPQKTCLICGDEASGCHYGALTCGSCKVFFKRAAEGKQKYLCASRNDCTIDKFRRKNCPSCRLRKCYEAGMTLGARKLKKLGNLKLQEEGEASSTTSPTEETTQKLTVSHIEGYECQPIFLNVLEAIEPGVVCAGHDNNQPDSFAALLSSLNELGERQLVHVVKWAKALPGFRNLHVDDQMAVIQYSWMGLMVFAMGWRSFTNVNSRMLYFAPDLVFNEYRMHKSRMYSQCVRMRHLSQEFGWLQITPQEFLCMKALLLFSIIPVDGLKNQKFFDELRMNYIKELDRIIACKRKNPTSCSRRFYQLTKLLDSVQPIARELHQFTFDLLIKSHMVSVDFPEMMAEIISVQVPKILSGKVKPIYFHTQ

SMILES: CCCCCCCCCCCCCOP(=O)(O)O
- outcome [1]: inactive
- outcome [2]: inactive
- outcome [3]: inactive
- outcome [4]: inactive
- outcome [5]: inactive
- outcome [6]: inactive
- outcome [7]: inactive

SMILES: CC(C)c1ccc2c(C(C)C)cc(C(C)C)c(S(=O)(=O)O)c2c1
- outcome [8]: inactive
- outcome [2]: inactive
- outcome [3]: inactive
- outcome [9]: inactive
- outcome [4]: inactive
- outcome [6]: inactive
- outcome [7]: inactive

SMILES: CCCCC/C=C\CCC=O
- AC50 [8]: 1.31 µM (active)
- outcome [2]: inactive
- outcome [3]: inactive
- outcome [4]: inactive
- outcome [5]: inactive
- outcome [6]: inactive
- outcome [7]: inactive

SMILES: CO[Si](OC)(OC)c1ccccc1
- outcome [1]: inactive
- outcome [2]: inactive
- outcome [3]: inactive
- outcome [4]: inactive
- outcome [5]: inactive
- outcome [6]: inactive
- outcome [7]: inactive

SMILES: O=C1C(N(CO)C(=O)NCO)N(CO)C(=O)N1CO (stereo not given)
- outcome [1]: inactive
- outcome [2]: inactive
- outcome [3]: inactive
- outcome [6]: inactive
- outcome [7]: inactive

SMILES: CC(=O)OC(C)C
- AC50 [1]: 25.9 µM (active)
- AC50 [2]: 69.2 µM (active)
- outcome [3]: inactive
- outcome [4]: inactive
- outcome [6]: inactive
- outcome [7]: inactive

SMILES: C1=Cc2ccccc2C1
- outcome [2]: inactive
- outcome [3]: inactive
- outcome [5]: inactive
- outcome [6]: inactive
- outcome [7]: inactive

SMILES: O=C(C=Cc1ccccc1)OCc1ccccc1
- outcome [1]: inactive
- outcome [2]: inactive
- outcome [3]: inactive
- outcome [4]: inactive
- outcome [6]: inactive
- outcome [7]: inactive

SMILES: CCCCOCCOC(=O)COc1nc(Cl)c(Cl)cc1Cl
- outcome [2]: inactive
- outcome [3]: inactive
- outcome [9]: inactive
- outcome [10]: inactive
- outcome [5]: inactive
- outcome [6]: inactive
- outcome [7]: inactive

SMILES: CC(CC=O)CCCC(C)(C)O (stereo not given)
- outcome [2]: inactive
- outcome [3]: inactive
- outcome [4]: inactive
- outcome [5]: inactive
- outcome [6]: inactive
- outcome [7]: inactive

SMILES: Cc1ccc(C(C)(C)C)cc1
- outcome [2]: inactive
- outcome [3]: inactive
- outcome [4]: inactive
- outcome [5]: inactive
- outcome [6]: inactive
- outcome [7]: inactive

SMILES: NC(CO)(CO)CO
- outcome [2]: inactive
- outcome [3]: inactive
- outcome [4]: inactive
- outcome [5]: inactive
- outcome [6]: inactive
- outcome [7]: inactive

SMILES: CCN(CCC#N)c1ccc(N=Nc2c(Cl)cc([N+](=O)[O-])cc2Cl)cc1
- outcome [2]: inactive
- outcome [3]: inactive
- AC50 [9]: 29 µM (active)
- outcome [10]: inactive
- AC50 [4]: 67.7 µM (active)
- AC50 [5]: 50 µM (active)
- outcome [6]: inactive
- outcome [7]: inactive

SMILES: O=C(OCC1CCC2OC2C1)C1CCC2OC2C1 (stereo not given)
- outcome [2]: inactive
- outcome [3]: inactive
- outcome [4]: inactive
- outcome [5]: inactive
- outcome [6]: inactive
- outcome [7]: inactive

SMILES: C=CC(=O)NC(C)(C)CS(=O)(=O)O
- outcome [1]: inactive
- outcome [2]: inactive
- outcome [3]: inactive
- outcome [6]: inactive
- outcome [7]: inactive

SMILES: CCCCCCCC[N+](C)(CCCCCCCC)CCCCCCCC
- outcome [1]: inactive
- outcome [2]: inactive
- AC50 [3]: 12.4 µM (active)
- outcome [6]: inactive
- outcome [7]: inactive

SMILES: OC1CCCC1
- outcome [1]: inactive
- outcome [2]: inactive
- outcome [3]: inactive
- outcome [5]: inactive
- outcome [6]: inactive
- outcome [7]: inactive
